# Measured values as given in PubChem BioAssay (NCI).
# “And” between values parts separate entries of the source, which are not always exact repeats. Identical values can stand only once. This is part of a sample that, as a whole, favours compounds with a hit. Of some 83,000 tested, about 20% had one in any assay.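 For each line, cells grew in 96-well plates with the test compound present at a single concentration for 48 hours.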 The source made the active and inactive calls.
# Tested on: MOLT-4 leukemia
# Assay: NCI-60 one-dose screen, 48 h (100 = growth as untreated, 0 = no growth, -100 = all killed)
# Conditions: 0.25 µM
# Procedure: Growth inhibition of the MOLT-4 human tumor cell line is measured as a screen for anti-cancer activity. Cells are grown in 96 well plates and exposed to the test compound for 48 hours. Compounds are tested at a single concentration, which is 10^-5 M for most compounds. The reported endpoint is percent growth (GI% or GIPRCNT), where numbers from 0 - 100% represent growth inhibition, and numbers from -100% - 0 represent cell death. For example, a value of 40 represents 60% growth inhibition. A value of 0 means no net growth occurred over the course of the experiment. A value of -40 indicates 40% of cells at the beginning of the experiment died by the end of the experiment. A value of -100 means all cells are dead at the end of the experiment.
# NCI-60 Human Tumor Cell Lines Screen was performed using the standard one-dose NCI protocol, which is described in more detail at https://dtp.cancer.gov/discovery_development/nci-60/default.htm.
# Compounds with GIPRCNT values below 10 were considered active. Activity score was based on GIPRCNT using the following formula: […]
# Score is 0 for GIPRCNT values of 100 or above, 50 for GIPRCNT values of 0, and 100 for GIPRCNT values of -100.
row,SMILES,growth
1,CCCCCCCCCCCCCCCc1ccc(Cl)c(O)c1Cl (tested in a mixture with another compound),4.89% (active)

# Same assay, conditions: 1 µM
row,SMILES,growth
1,CNC(=O)c1cc(Oc2ccc(CC(=O)Nc3cc(C(C)(C)C)nn3C)cc2)ccn1,78% (inactive)

# Same assay, conditions: 10 µM
row,SMILES,growth
1,CNC(=O)c1cc(Oc2ccc(CC(=O)Nc3cc(C(C)(C)C)nn3C)cc2)ccn1,-64.3% (active)
2,CC(C)(C)c1cc(NC(=O)Cc2ccc(-c3cnc4cc(-c5cnn(CCN6CCOCC6)c5)ccc4n3)cc2)no1,13.8% (inactive)
3,CC#C[C@]1(O)CC[C@H]2[C@@H]3CCC4=CC(=O)CCC4=C3[C@@H](c3ccc4c(c3)OCO4)C[C@@]21C,69.2% (inactive)
4,CCCCCCCCCCCCCCCc1ccc(Cl)c(O)c1Cl (tested in a mixture with another compound),104% (inactive)

# Same assay, conditions: 10 µM unless noted
row,SMILES,growth
1,CCN(CC)CCCC(CNc1ccnc2cc(Cl)ccc12)c1ccc(Cl)cc1 (stereo not given),-18% (active) and -51.4% (active)
2,COC(=O)[C@H]1CCCN1C(=O)C1CCCN1C(=O)[C@@H](Cc1ccccc1)NC(=S)Nc1cc(C(F)(F)F)cc(C(F)(F)F)c1 (stereo not given in full),91.3% (inactive) and 42.9% (inactive)
3,CN(C)c1ccc(/C=C(\C#N)c2ccccc2)cc1,25.2% (inactive) and 35.6% (inactive) and 34.9% (inactive)
4,COc1ccc(NC(=S)Nc2ccccn2)cc1,91% (inactive)
5,CN(Cc1ccccc1)Cc1ccccc1,122% (inactive)
6,O=[N+]([O-])c1ccc2nc3c4ccccc4c4ccccc4c3nc2c1,89.7% (inactive)
7,CCOc1ccc(Nc2c3ccccc3nc3ccccc23)cc1,89.9% (inactive) and -2.2% (active) and -10.9% (active)
8,O=C(O)CCCCc1ccc([N+](=O)[O-])cc1,99.4% (inactive) and 88.5% (inactive)
9,CC1CCCC(=O)O1 (stereo not given),99.5% (inactive) and 106% (inactive)
10,O=C(Nc1cccc(-n2ccc3c(NC(=O)c4ccccc4)nccc32)c1)c1ccc(Cl)c(C(F)(F)F)c1,-4.82% (active) and 10.3% (inactive)
11,O=[N+]([O-])c1ccc(-n2[nH]nnc2=S)cc1,102% (inactive)
12,c1ccc2cc(C[n+]3ccn(Cc4ccc5ccccc5n4)c3)ccc2c1,0.992% (active) and 34% (inactive)
13,Nc1cc2c(cc1N)-c1ccccc1C2,57.3% (inactive) and 79.8% (inactive)
14,CNC(=O)c1ccc(C)c(-n2c(C)cc(OCc3ccc(F)cc3F)c(Br)c2=O)c1,78.8% (inactive) and 91.8% (inactive)
15,Nc1ccc(N=Nc2ccc(S(=O)(=O)O)cc2)cc1S(=O)(=O)O,108% (inactive) and 117% (inactive)
16,O=C(c1ccc(Cl)cc1)C(NCCO)c1ccc(Cl)cc1 (stereo not given),86.6% (inactive) and 96.6% (inactive)

row,SMILES,growth
1,CC1=C(/C=C/C(C)=C/C=C/C(C)=C/C(=O)Nc2ccc(O)cc2)C(C)(C)CCC1,7.55% (active)
2,CCN(CC)C(=S)SSC(=S)N(CC)CC,46% (inactive) and 93.2% (inactive)
3,COc1cc(-c2nccc3cc4c(cc23)OCO4)cc(OC)c1OC,39.4% (inactive) and 17.7% (inactive)
4,NC(=O)NO,95.9% (inactive) and 75.1% (inactive)
5,CCCCCN(CCCCC)CC(O)c1cc2c(c3ccccc13)CCCC2 (stereo not given),41.7% (inactive) and 61.7% (inactive)
6,COc1cc(C(=O)c2ccc3c(c2)OCO3)cc(OC)c1OC,40.7% (inactive) and 42.7% (inactive)
7,CN1C(=O)C(N=Nc2ccc([N+](=O)[O-])cc2)SC1=S (stereo not given),76.7% (inactive) and 70.5% (inactive)
8,CCC(C)C1(C2CCCC2)NC(=O)NC1=O (stereo not given),91.2% (inactive) and 106% (inactive)
9,O=C(O)C1(C(=O)O)CCC1.[NH2-].[NH2-].[Pt+2],113% (inactive) and 67% (inactive)
10,c1ccc2c(CC3=NCCN3)cccc2c1,113% (inactive) and 108% (inactive)
11,N/C(=N\N=C\c1ccc2c(c1)OCO2)N/N=C\c1ccc2c(c1)OCO2,95.4% (inactive) and 50.3% (inactive)
12,O=Nc1ccc(O)cc1,82.5% (inactive) and 89.2% (inactive)
13,CCOC(=O)C(C(=O)OCC)C(c1ccccc1)N1CCN(c2ccccc2)CC1 (stereo not given),103% (inactive) and 99.1% (inactive)
14,OCc1ccccn1,99.1% (inactive)
15,Cc1ccc(S(=O)(=O)Nc2ccc3cc([N+](=O)[O-])ccc3c2[N+](=O)[O-])cc1,82.8% (inactive) and 63% (inactive)

# Same assay, conditions: 30 µM
row,SMILES,growth
1,CNC(=O)c1cc(Oc2ccc(CC(=O)Nc3cc(C(C)(C)C)nn3C)cc2)ccn1,65.6% (inactive)
2,CC(C)(C)c1cc(NC(=O)Cc2ccc(-c3cnc4cc(-c5cnn(CCN6CCOCC6)c5)ccc4n3)cc2)no1,10.8% (inactive)

# Same assay, conditions: 100 µM
row,SMILES,growth
1,CC#C[C@]1(O)CC[C@H]2[C@@H]3CCC4=CC(=O)CCC4=C3[C@@H](c3ccc4c(c3)OCO4)C[C@@]21C,-7.79% (active)
